# Assay results taken from PubChem BioAssay (NCI).
# The panel holds about 83,000 compounds, 20% with a hit somewhere; the sample as a whole holds those more often.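 Compound tested at a single concentration for 48 hours in 96-well plates; a percent growth value below 10 was scored as active.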 A number with no mark means an inactive call. Calls of active or inactive are those of the source.
# Test system: IGROV1 ovarian
# Assay: NCI-60 one-dose screen, 48 h (100 = growth as untreated, 0 = no growth, -100 = all killed)
# Conditions: 10 µM unless noted
row,SMILES,growth
1,C/C(=C\c1ccc(OCC(=O)O)c(Cl)c1Cl)[N+](=O)[O-],133%
2,COc1ccc(-c2cc3c(OC)c(OC)c(OC)cc3oc2=O)cc1,61.6%
3,COc1ccc(Nc2ncccc2C(=O)NCc2cn(Cc3cccc(Oc4ccccc4)c3)nn2)c(OC)c1,48%
4,CC(=O)Nc1scc[n+]1Cc1ccccc1,109%
5,COc1cc2c(c(OC)c1OC)-c1ccc(N)c(=O)cc1[C@@H](NC(C)=O)CC2,1.05% (active)
6,O=C([O][Sn]([O]C(=O)c1ccccn1)([c]1ccccc1)[c]1ccccc1)c1ccccn1,74.1%
7,COC(OC)c1ccccc1,101%
8,Fc1ccc(Nc2nc(NCCNc3ccnc4cc(Cl)ccc34)nc(N3CCOCC3)n2)cc1,75.5%
9,COc1ccc(-c2nc3sc(-c4cc(OC)c(OC)c(OC)c4)nn3c2/C=C2/C(=O)Nc3ccc(F)cc32)cc1,-39.3% (active)
10,Cc1ccc(S(=O)(=O)n2cc(C(=O)C(=O)Nc3ccncc3)c3ccccc32)cc1,45.1%
11,COc1ccc(Nc2ncccc2C(=O)NCc2cn(Cc3cccc(Oc4ccccc4)c3)nn2)cc1,53.5%
12,Cc1cc(C2=NNC(=O)Cc3cc4c(cc32)OCCO4)cc(C)c1N,44.7%
13,CCOC(=O)C1=C(C)NC(C)=C(C(=O)OCC)C1(C)C,131%
14,O=C(Nc1ccncc1)C(=O)c1cn(S(=O)(=O)c2ccc(Br)cc2)c2ccccc12,45.1%
15,CC1CCC(C)N(C)C1 (stereo not given),106%
